# Screens: PubChem, several laboratories
# FAS TE block: blocks the thioesterase domain of human fatty acid synthase; P49327; recombinant FAS-TE, OMFH fluorogenic substrate, fluorescence endpoint; inhibition, % at 15 µM; 0.67% of 360,000 active; AID 602261;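 active = compounds whose normalised, plate-corrected inhibition of enzyme fluorescence in the single-dose primary screen is 50% or more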
# Target sequence (P49327 whole entry, looked up, the tested form may be a part): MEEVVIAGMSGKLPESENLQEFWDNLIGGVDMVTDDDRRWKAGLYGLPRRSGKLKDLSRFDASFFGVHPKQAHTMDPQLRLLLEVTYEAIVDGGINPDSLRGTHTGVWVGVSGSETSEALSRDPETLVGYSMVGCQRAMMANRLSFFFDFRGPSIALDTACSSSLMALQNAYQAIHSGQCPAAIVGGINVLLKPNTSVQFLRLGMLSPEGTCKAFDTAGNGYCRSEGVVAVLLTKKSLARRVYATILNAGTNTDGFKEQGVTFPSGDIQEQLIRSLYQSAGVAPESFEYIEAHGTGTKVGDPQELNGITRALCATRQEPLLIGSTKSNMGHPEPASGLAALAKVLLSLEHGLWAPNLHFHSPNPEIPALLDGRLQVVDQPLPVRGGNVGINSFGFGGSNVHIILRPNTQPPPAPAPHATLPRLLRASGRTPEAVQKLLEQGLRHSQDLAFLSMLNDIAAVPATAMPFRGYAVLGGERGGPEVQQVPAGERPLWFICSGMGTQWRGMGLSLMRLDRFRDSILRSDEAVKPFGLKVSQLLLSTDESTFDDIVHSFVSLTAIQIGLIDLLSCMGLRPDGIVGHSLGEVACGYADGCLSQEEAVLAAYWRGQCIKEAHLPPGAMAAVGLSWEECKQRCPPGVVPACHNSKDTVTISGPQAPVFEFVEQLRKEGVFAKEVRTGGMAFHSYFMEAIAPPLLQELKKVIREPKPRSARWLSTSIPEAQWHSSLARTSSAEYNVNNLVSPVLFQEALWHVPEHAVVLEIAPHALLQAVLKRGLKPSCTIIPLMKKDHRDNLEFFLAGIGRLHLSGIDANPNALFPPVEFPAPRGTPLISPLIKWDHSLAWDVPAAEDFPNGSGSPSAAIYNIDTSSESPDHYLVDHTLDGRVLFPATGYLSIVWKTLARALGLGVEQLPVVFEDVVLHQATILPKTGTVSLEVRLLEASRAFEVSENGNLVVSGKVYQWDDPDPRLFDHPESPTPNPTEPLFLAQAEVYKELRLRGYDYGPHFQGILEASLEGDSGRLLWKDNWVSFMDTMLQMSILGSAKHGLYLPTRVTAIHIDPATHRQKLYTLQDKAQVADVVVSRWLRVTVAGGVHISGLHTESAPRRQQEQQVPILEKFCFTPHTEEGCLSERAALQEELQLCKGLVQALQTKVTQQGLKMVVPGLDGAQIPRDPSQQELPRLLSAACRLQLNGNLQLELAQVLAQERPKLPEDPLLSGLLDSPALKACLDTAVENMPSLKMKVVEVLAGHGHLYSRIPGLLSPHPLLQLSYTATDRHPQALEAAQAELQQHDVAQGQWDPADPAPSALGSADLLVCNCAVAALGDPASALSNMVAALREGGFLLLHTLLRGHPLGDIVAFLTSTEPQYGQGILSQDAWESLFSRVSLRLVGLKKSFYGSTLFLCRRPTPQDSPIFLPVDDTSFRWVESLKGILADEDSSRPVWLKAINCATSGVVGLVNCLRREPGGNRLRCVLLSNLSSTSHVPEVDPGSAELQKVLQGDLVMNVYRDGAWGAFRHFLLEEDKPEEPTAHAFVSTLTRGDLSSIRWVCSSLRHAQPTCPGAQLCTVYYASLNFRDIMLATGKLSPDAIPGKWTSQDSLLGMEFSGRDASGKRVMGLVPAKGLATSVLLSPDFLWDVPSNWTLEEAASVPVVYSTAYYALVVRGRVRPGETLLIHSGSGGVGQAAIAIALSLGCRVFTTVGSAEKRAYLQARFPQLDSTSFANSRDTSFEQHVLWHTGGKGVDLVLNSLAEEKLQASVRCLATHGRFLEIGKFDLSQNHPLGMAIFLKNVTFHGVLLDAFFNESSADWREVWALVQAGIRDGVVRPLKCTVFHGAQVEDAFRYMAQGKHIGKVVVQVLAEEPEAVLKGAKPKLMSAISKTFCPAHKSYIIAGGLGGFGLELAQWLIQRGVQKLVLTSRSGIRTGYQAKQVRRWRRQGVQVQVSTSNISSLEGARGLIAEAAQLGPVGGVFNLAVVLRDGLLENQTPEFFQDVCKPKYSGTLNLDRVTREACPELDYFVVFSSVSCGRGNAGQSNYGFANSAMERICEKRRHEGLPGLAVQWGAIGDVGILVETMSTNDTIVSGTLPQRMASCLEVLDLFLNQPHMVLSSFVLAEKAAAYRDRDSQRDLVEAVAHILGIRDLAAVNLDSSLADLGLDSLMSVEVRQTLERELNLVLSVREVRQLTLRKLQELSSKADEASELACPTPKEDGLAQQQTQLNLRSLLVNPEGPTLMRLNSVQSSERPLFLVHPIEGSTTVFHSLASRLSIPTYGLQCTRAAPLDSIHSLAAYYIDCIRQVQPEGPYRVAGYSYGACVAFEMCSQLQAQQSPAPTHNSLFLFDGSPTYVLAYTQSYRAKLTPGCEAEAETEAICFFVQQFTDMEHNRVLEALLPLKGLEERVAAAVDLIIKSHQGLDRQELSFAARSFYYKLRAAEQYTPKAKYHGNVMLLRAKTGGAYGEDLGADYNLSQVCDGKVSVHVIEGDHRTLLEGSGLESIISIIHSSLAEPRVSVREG
# Neddyl block: blocks human cullin neddylation; TR-FRET cullin neddylation, biochemical; calls only at 25 µM; 0.58% of 360,000 active; AID 651699; in the data active = inhibition above about 36%
# proKLK7 act: proKLK7 (human) activation, primary screen | AID 652039 | activation, % at 7 µM | purified proKLK7, EDANS-DABCYL substrate fluorescence; 100% is mature enzyme control, 0% vehicle | 0.9% of 370,000 active;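 active = activation above the mean of all tested compounds plus 3 SD, computed per campaign excluding outliers beyond control limits, cut at about 13% in these data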
# PfGluPho inh: PfG6PD (Plasmodium falciparum) enzyme inhibition | AID 504690 | inhibition, % at 20 µM | 0.78% of 350,000 active | PfGluPho enzyme, NADPH resazurin-diaphorase fluorescence;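 active = inhibition reaching at least a set limit at 20 µM in the primary screen, cut at about 59% in these data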
# FAS-TE conf: FAS thioesterase (human) inhibition, confirmation | shares compounds with FAS TE block | recombinant FAS-TE, OMFH fluorogenic substrate, fluorescence | inhibition, % at 15 µM | 45% of 2,300 active | AID 624325;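 active = compounds inhibiting the enzyme by at least 50% at 15 µM in any one of the replicates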
# Hits are given with their value; i = inactive; nt = not tested or not shown. Hits are enriched below; roughly 2.7% of the tested compounds scored in any of these assays.
SMILES,FAS TE block,Neddyl block,proKLK7 act,PfGluPho inh,FAS-TE conf
CCN1C(=O)[C@H]2[C@@H](c3ccc(-c4ccc(Cl)c(Cl)c4)cc3)N[C@@](Cc3ccccc3)(C(=O)OC)[C@H]2C1=O,89,i,i,i,i
O=C(Nc1ccc2ccccc2c1)NC1CCCCN(Cc2ccc(Cl)cc2)C1=O (stereo not given),nt,nt,i,nt,nt
Cc1ccccc1NC(=O)Cn1nnc(-c2ccncc2)n1,nt,nt,i,nt,nt
COc1ccccc1[C@@H]1C(c2ccccc2)=NN(c2ccc(Br)cc2)[C@H]1C(=O)N1CCOC1=O,74,i,i,i,i
Cc1ccccc1NC(=O)c1cccc2c1-c1ccccc1C2=O,nt,nt,i,nt,nt
OC[C@@H]1[C@@H](c2ccccc2)C(c2ccc(F)cc2)=NN1c1ccccc1,i,nt,nt,i,nt
O=C(COC(=O)c1cc([N+](=O)[O-])ccc1Cl)NCCc1ccccc1,76,i,i,i,83
O=C(/C(=N/N=C/c1ccc(O)c(O)c1O)c1ccccc1)c1ccccc1,i,i,i,i,nt
CCOc1ccc(-n2c(SCC(=O)Nc3ccc(S(=O)(=O)Nc4cc(C)nc(C)n4)cc3)nnc2-c2cccc(C)c2)cc1,nt,nt,i,nt,nt
Cc1ccccc1-n1c(=O)/c(=C\c2ccco2)s/c1=C(/C#N)C(=O)Nc1ccccc1,62,i,i,i,i
CCOc1ccc(NC(=O)Cn2ncc3ccccc32)cc1,i,i,i,i,nt
CC(C)(C)c1ccc(C(=O)OCCNC(=O)c2c(Cl)nc3ccccn23)cc1,66,i,i,i,75
COc1ccc(NC(=O)C(Sc2nnc(-c3ccncc3)n2-c2ccccc2C)c2ccccc2)cc1Cl (stereo not given),56,i,i,i,i
O=C(Nc1ccc2c(c1)N(S(=O)(=O)c1cccs1)CCC2)c1c(F)cccc1F,i,i,i,i,nt
Cc1nn(CCC#N)c2nc(-c3ccccc3)cc(C(F)(F)F)c12,i,i,i,i,nt
CCOC(=O)c1ccc(N2CSC3=C(C#N)C(c4cccs4)CC(=O)N3C2)cc1 (stereo not given),i,i,i,i,nt
COC(=O)c1ccccc1NC(=S)N(Cc1ccc2c(c1)OCO2)Cc1cc2cccc(C)c2[nH]c1=O,83,i,i,i,i
COc1ccccc1NS(=O)(=O)c1ccc(N/N=C/c2c(C)nn(-c3ccccc3)c2N2CCCC2)c([N+](=O)[O-])c1,64,i,i,i,i
O=C(COC(=O)c1cc([N+](=O)[O-])ccc1N1CCOCC1)NCc1ccccc1,83,i,i,i,90
CN(C(=O)c1cc2n(n1)C(C(F)(F)F)CC(c1ccco1)N2)c1ccc(OC(F)(F)F)cc1 (stereo not given),i,i,i,i,nt
O=C(Nc1nc(-c2ccc(S(=O)(=O)N3CCOCC3)cc2)cs1)c1ccccc1,i,i,i,i,nt
Cc1ccc(S(=O)(=O)ON2C(=O)c3ccccc3C2=O)c(C)c1,75,i,i,i,94
O=C1c2ccccc2C(=O)N1OS(=O)(=O)c1ccc(F)cc1,71,i,i,i,50
COc1ccc(C(=O)Nc2ccncc2)cc1S(=O)(=O)N1CCOCC1,i,i,i,i,nt
Cc1cccc(C)c1N1CCN(c2nc(N(C)C)oc(=O)c2C#N)CC1,56,i,i,i,i
SMILES,FAS TE block,Neddyl block,proKLK7 act,PfGluPho inh,FAS-TE conf
COc1cccc(-c2nnc(-c3ccc(C(F)(F)F)cc3)o2)c1OC,i,i,i,i,nt
CCOC(=O)c1sc(N/N=C/c2cccc(C)c2)nc1C,i,i,i,i,nt
O=C(O)c1ccccc1NS(=O)(=O)c1ccc(NN=Cc2ccc(F)cc2)c([N+](=O)[O-])c1,57,i,nt,i,71
CC(=O)c1cc(-c2ccccc2)n(CC(=O)NCc2ccccc2)c1C,nt,nt,i,nt,nt
CC(C)CC(=O)Nc1nc(-c2ccc(S(=O)(=O)N3CCOCC3)cc2)cs1,52,i,i,i,i
CCCCCCCOC(=O)c1nc(Cl)c(Cl)c(N)c1Cl,54,i,i,i,i
C=CCn1c(N)c(C(=O)NCC2CCCO2)sc1=S (stereo not given),i,i,i,i,nt
O=S1(=O)c2ccc(Br)cc2OC[C@@H](Cc2ccccc2)N1Cc1cn(Cc2ccccc2)nn1,nt,nt,i,nt,nt
Cc1cc(C)cc(C(=O)OCCN2CCN(C3CN(Cc4cn(Cc5ccc([N+](=O)[O-])cc5)nn4)S(=O)(=O)C3)CC2)c1 (stereo not given),nt,nt,i,nt,nt
Cn1c(SC/C=C/c2ccccc2)nnc1-c1cccnc1,nt,nt,i,nt,nt
O=C(CSc1nnc(-c2ccc(O)cc2)n1Cc1ccco1)c1cccs1,i,i,i,i,nt
CCOc1ccccc1Nc1nnc(SC(C)C(=O)Nc2nc(-c3ccccc3)cs2)s1 (stereo not given),76,i,i,i,i
CCc1ccccc1N=Nc1c(N)[nH]n(-c2ccccc2)c1=O,nt,nt,i,nt,nt
Cc1ccc(-n2c(SCC(=O)N/N=C/C=C\c3ccccc3[N+](=O)[O-])nnc2-c2ccccc2)cc1,nt,nt,i,nt,nt
Cc1nnc2n(Cc3ccccc3)c(=O)c3c4c(sc3n12)COC(C(C)C)C4 (stereo not given),55,i,i,i,i
COc1cccc(CNC(=O)COC(=O)c2cc([N+](=O)[O-])ccc2N2CCCC2)c1,81,i,i,i,85
COc1ccccc1[C@@H]1C(c2cccc(C)c2)=NN(c2ccc(Br)cc2)[C@H]1C(=O)N1CCOC1=O,62,i,i,i,i
COC(=O)C1CN(Cc2cn(Cc3ccc(Cl)cc3)nn2)CCS(=O)(=O)N1Cc1ccccc1 (stereo not given),nt,nt,i,nt,nt
CCN1C(=O)[C@H]2[C@@H](c3ccc(-c4ccc5c(c4)OCO5)c(OC)c3)N[C@@](Cc3ccccc3)(C(=O)OC)[C@H]2C1=O,91,i,i,i,i
Nc1ccc(-c2nc3ccccc3s2)cn1,i,nt,i,i,nt
COc1cc2c(cc1NC(=O)CSc1nnc(COc3ccccc3)n1Cc1ccco1)oc1ccccc12,nt,nt,i,nt,nt
COCCCNC(=O)C1CCN(S(=O)(=O)c2ccc3[nH]c(=O)oc3c2)CC1,nt,nt,i,nt,nt
CCOc1ccccc1Nc1nnc(SCC(=O)NC(=O)c2cccn2C)s1,i,i,i,i,nt
O=C(COC(=O)c1cc([N+](=O)[O-])ccc1N1CCOCC1)NCc1ccc(Cl)cc1Cl,93,i,i,i,93
COC(=O)c1cc(C(=O)OCC(=O)NC2CCCC2)cc([N+](=O)[O-])c1,61,i,i,i,64
O=c1c(S(=O)(=O)c2ccc(Cl)cc2)cn(Cc2cccc(F)c2)c2ccc(F)cc12,70,i,i,i,i
CCOc1ccc(S(=O)(=O)Nc2ccc(C(=O)N/N=C/c3c(C)nn(-c4ccccc4)c3N3CCCC3)cc2)cc1,55,nt,i,i,i
CNc1cc(-c2ccc(OC)c(OC)c2)ncn1,i,i,i,nt,nt
Cc1cc(C)c([N+](=O)[O-])cc1NCC(=O)N1CCN(c2ccccc2)CC1,78,i,i,i,66
COC(=O)[C@]12C[C@H](CC(=O)NCC3CCCCC3)C(=O)N(Cc3cccc4ccccc34)C1=C[C@H](COCc1ccccc1)O[C@@H]2C,nt,nt,i,nt,nt
